Bioassay records deposited in PubChem by National Center for Advancing Translational Sciences (NCATS).
HP1b binding inh = HP1-beta chromodomain-methylated histone interaction inhibition; P83916; AlphaScreen HP1-beta / biotin-H3K9me3 peptide binding; Potency, µM (titrated, usually from 114 µM), most hits filed as inhibitors; hit rate 0.56% among 390,000; AID 540317; note: nearly all actives have a fitted effect of over 70% in size
Target sequence (P83916 whole entry, looked up): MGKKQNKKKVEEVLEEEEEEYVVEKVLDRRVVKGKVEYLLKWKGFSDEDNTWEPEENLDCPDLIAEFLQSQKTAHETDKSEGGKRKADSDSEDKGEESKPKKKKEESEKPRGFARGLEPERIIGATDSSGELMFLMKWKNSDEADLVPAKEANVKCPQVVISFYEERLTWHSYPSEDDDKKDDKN
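HP1-beta protein (50 nM final) preincubated 30 min at room temperature with biotinylated H3(1-18)K9me3 peptide (50 nM) in PBS pH 7.4, 0.01% Tween-20, then compound added for 30 min. AlphaScreen streptavidin donor/nickel chelate acceptor beads (10 ug/mL final), 30 min dark, luminescence read.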
BAZ2B inh = BAZ2B (human) inhibition; Potency, µM (doses to about 114 µM), hits mostly inhibitors; AlphaScreen BAZ2B-H3K14Ac peptide displacement; AID 504333; hit rate 4.4% among 360,000; Q9UIF8; note: nearly all actives have a fitted effect of over 60% in size
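AlphaScreen displacement: compounds (up to 110uM) incubated 30 min at room temperature with a preformed 50 nM BAZ2B/50 nM biotinylated H3K14Ac peptide complex in PBS pH 7.4 with Tween-20. Donor and acceptor beads at 10 ug/mL final added, 20 min light-protected before reading.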
JMJD2A Tudor inh = blocks the human JMJD2A Tudor domain | AlphaScreen JMJD2A-Tudor / H3K4me3 peptide binding | Potency, µM (top dose mostly 114 µM), hits mostly inhibitors | hit rate 4.4% among 390,000; note: nearly all actives have a fitted effect of over 50% in size
G9a inh = G9a (human) methyltransferase inhibition; Q96KQ7; G9a H3K9 monomethylation, AlphaScreen, 2 h; Potency, µM (titrated, usually from 102 µM), actives largely listed as inhibitors; hit rate 8.8% among 350,000; AID 504332; note: nearly all actives have a fitted effect of over 75% in size
Target sequence (Q96KQ7 913-1193 limits assumed): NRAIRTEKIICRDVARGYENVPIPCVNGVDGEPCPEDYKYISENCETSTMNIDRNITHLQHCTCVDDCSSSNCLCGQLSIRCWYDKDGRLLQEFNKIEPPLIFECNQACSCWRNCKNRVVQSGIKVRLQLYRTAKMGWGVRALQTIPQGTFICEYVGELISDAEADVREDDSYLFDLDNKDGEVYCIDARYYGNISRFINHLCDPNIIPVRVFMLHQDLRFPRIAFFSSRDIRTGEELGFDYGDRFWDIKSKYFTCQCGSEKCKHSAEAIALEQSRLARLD
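Chemiluminescent proximity detection of H3K9 monomethylation, read after 10 min bead incubation in the dark. Reaction: 20 nM G9a, 500 nM biotin-H3K9 peptide, 20 uM SAM cofactor, 2 h, room temperature, following 15 min enzyme-compound preincubation.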
Sfp inh = Sfp phosphopantetheinyl transferase inhibition. Biochemical Sfp PPTase activity, qHTS. Potency, µM, actives largely listed as inhibitors. hit rate 3.5% among 310,000;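 note: the enzyme is Sfp with the accession as filed and its product quenches rhodamine fluorescence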
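Fluorescence-quenching assay with 15 nM Sfp, 5 uM rhodamine-CoA and 12.5 uM BHQ-2-labelled ybbR peptide in pH 7.6 Hepes/MgCl2 buffer. Enzyme was pre-incubated with compound for 15 min at room temperature. Rate was taken from the 30-min fluorescence change (525/598 nm).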
Hits are given with their value; ! = not confirmed by another sample; [ ] = remark or other dose. Only some compounds are listed: those with a hit (about 12% of all), similar ones and a draw of the others. Calls come from the whole dose curve; as a rule, active = well fitted curve in the direction sought with a large enough effect; inconclusive = small, poorly fitted or top-dose-only effect, or another doubt; inactive = no such curve, though single readings can be large; an effect the other way counts as inactive or inconclusive.

Screening CCOC(=O)N1CCN(C(=O)CCC2CCCC2)CC1 returned HP1b binding inh inactive, BAZ2B inh inactive, JMJD2A Tudor inh inactive, G9a inh inactive and Sfp inh inactive.
`C[C@@H](CN1c2ccccc2Sc2ccccc21)N(C)C` gave G9a inh inconclusive and Sfp inh inactive.
For COc1cc(CNCCSc2nnnn2C)cc(Br)c1OCc1ccc(F)cc1 the results were HP1b binding inh inactive, BAZ2B inh inactive, JMJD2A Tudor inh inactive, G9a inh inactive[2.33 µM] and Sfp inh 14.1µM.
For COc1cc(OC)c2ccc(=O)oc2c1C(CCN1CCOCC1)c1ccc(N(C)C)cc1 (stereo not drawn) the results were G9a inh 28µM and Sfp inh inactive.
`Cc1c(C(=O)NCC2CCCO2)cccc1[N+](=O)[O-]` (stereo not drawn) gave HP1b binding inh inactive, BAZ2B inh inactive, JMJD2A Tudor inh inactive, G9a inh inactive and Sfp inh inactive.
For COC(=O)C1=C(C)N(Cc2ccco2)C(=O)N[C@@H]1c1cccc(C(F)(F)F)c1 the results were BAZ2B inh inconclusive, G9a inh 89µM and Sfp inh inactive.
Cc1c(Cl)cnc(NC(=O)COC(=O)c2nn(C)c(=O)c3ccccc23)c1Cl was read as HP1b binding inh inactive, BAZ2B inh inconclusive, JMJD2A Tudor inh inactive, G9a inh 45µM and Sfp inh inactive.
`O=C(Nc1ccc(NC(=O)c2ccco2)cc1)c1cnccn1` gave HP1b binding inh inactive, BAZ2B inh inactive, JMJD2A Tudor inh inactive, G9a inh inactive and Sfp inh inactive.
Screening CNC1(C(N)=O)CCNCC1 returned HP1b binding inh inactive, BAZ2B inh inactive, JMJD2A Tudor inh inactive, G9a inh inactive[12.7 µM] and Sfp inh inactive.
Screening Cc1ccccc1Cn1cc(NC(=O)c2nn(C)cc2Cl)cn1 returned HP1b binding inh inactive, BAZ2B inh inactive, JMJD2A Tudor inh inactive, G9a inh inactive and Sfp inh inactive.
O=C(O)c1cnc(-c2ccccc2)nc1Sc1ccccc1Cl was read as HP1b binding inh inactive, BAZ2B inh inconclusive, JMJD2A Tudor inh inactive, G9a inh inactive and Sfp inh inactive.
For O=C(CNc1ccc2ccccc2c1)NNC1=NCCC1 the results were HP1b binding inh inactive, BAZ2B inh inconclusive, JMJD2A Tudor inh inactive, G9a inh inconclusive and Sfp inh inconclusive.
For O=c1[nH]c2ccccc2n2c(C(F)(F)F)nnc12 the results were HP1b binding inh inactive, BAZ2B inh inactive, JMJD2A Tudor inh inactive, G9a inh inactive[2.33 µM] and Sfp inh inactive.
`CCOC(=O)c1[nH]c2cc(OC)c(OC)cc2c1NC(=O)CN1CCN(c2ccc(OC)cc2)C(C)C1` (stereo not drawn) gave BAZ2B inh 44.7µM, G9a inh 22.4µM and Sfp inh inactive.
`CCOC(=O)c1ccc(N2C(=O)c3[nH]nc(-c4ccc(OC)cc4)c3C2c2cccc(O)c2)cc1` (stereo not drawn) gave HP1b binding inh inactive, JMJD2A Tudor inh inactive and G9a inh inactive.
`CCn1c(NCc2cccs2)nc2ccccc21` gave HP1b binding inh inactive, BAZ2B inh inactive, JMJD2A Tudor inh inactive, G9a inh inactive[12.7 µM] and Sfp inh inactive.
`COc1ccccc1-n1c(SCC(=O)N2CCc3ccccc32)nc2c(c1=O)SCC2` gave HP1b binding inh inactive, BAZ2B inh inactive, JMJD2A Tudor inh inactive, G9a inh inactive and Sfp inh 79µM.
CCCCCC1C(=O)N2C=C(c3ccccc3)c3ccccc3N2C1=O (stereo not drawn) was read as HP1b binding inh inconclusive and JMJD2A Tudor inh 56.2µM.
For N#Cc1ccc(Oc2ccc(C(N)=O)cc2)cc1C#N the results were HP1b binding inh inactive, BAZ2B inh inactive, JMJD2A Tudor inh inactive, G9a inh inactive and Sfp inh inactive.
O=C(NCc1ccccc1Cl)c1cnc2n(c1=O)CCS2 was read as HP1b binding inh inactive, BAZ2B inh inactive, JMJD2A Tudor inh inactive, G9a inh 56µM and Sfp inh inconclusive.
For COc1ccc(CC(=O)NCc2n[nH]c(=S)n2C)cc1 the results were HP1b binding inh inactive, BAZ2B inh inactive, JMJD2A Tudor inh inconclusive, G9a inh 45µM and Sfp inh inactive.
CNC(=O)N(c1ccccc1)c1ccccc1 was read as HP1b binding inh inactive, BAZ2B inh inactive, JMJD2A Tudor inh inactive, G9a inh inactive and Sfp inh inactive.
Cc1sc(NC(=O)c2ccc(Br)s2)c(C(N)=O)c1C was read as HP1b binding inh inactive, BAZ2B inh inactive, JMJD2A Tudor inh inactive, G9a inh inactive[12.7 µM] and Sfp inh inactive.
For Cc1sc2nc(C(C)Sc3n[nH]c(N)n3)[nH]c(=O)c2c1C (stereo not drawn) the results were BAZ2B inh inactive, G9a inh 25.1µM and Sfp inh 56.2µM.
`Cc1ccc(S(=O)(=O)CC(=O)Nc2nnc(C(C)(C)C)s2)cc1` gave HP1b binding inh inactive, BAZ2B inh inactive, JMJD2A Tudor inh inconclusive, G9a inh 22µM and Sfp inh inconclusive.
Screening O=C(NC(=S)Nc1cccc2cnccc12)c1ccccc1 returned HP1b binding inh inactive, BAZ2B inh inactive, JMJD2A Tudor inh inactive, G9a inh 40µM and Sfp inh 45µM.
For COc1ccc(C2CC(c3ccccc3)Oc3ccc(C(C)(C)C)cc32)cc1 (stereo not drawn) the results were HP1b binding inh inactive, JMJD2A Tudor inh inactive and Sfp inh inactive.
Screening O=C(CNC(=O)c1ccc([N+](=O)[O-])cc1)c1ccccc1 returned HP1b binding inh inactive, BAZ2B inh inactive, JMJD2A Tudor inh inactive, G9a inh inactive and Sfp inh inactive.
For CCCCN(C)CCn1c(=S)[nH]c2ccc(N3CCOCC3)cc2c1=O the results were HP1b binding inh inactive, BAZ2B inh inactive, JMJD2A Tudor inh 28.2µM, G9a inh inconclusive and Sfp inh inactive.
Screening NNc1ccc2nncn2n1 returned HP1b binding inh inactive, BAZ2B inh inactive, JMJD2A Tudor inh inactive, G9a inh 50.1µM and Sfp inh inconclusive.
For Clc1cccc(CN2CCN(Cc3ccco3)CC2)c1 the results were HP1b binding inh 20µM, BAZ2B inh 17.8µM, JMJD2A Tudor inh 1.78µM, G9a inh 7.94µM and Sfp inh inconclusive.
For O=C(/C=N/O)NCCCn1ccnc1 the results were HP1b binding inh inactive, BAZ2B inh 79µM, JMJD2A Tudor inh inactive, G9a inh inconclusive and Sfp inh inactive.
Screening O=c1[nH]c(NNC(=S)NC2CCCCC2)nc2c1C1(CCCC1)Cc1ccccc1-2 returned HP1b binding inh inactive, BAZ2B inh inactive, JMJD2A Tudor inh inconclusive, G9a inh inactive[12.7 µM] and Sfp inh 79µM.
Screening CCOC(=O)/C(C#N)=C1\C(=O)N(Cc2ccccc2)c2ccccc21 returned HP1b binding inh 14µM, BAZ2B inh 35µM, JMJD2A Tudor inh 20µM and Sfp inh 35µM.
